From PubChem BioAssay
In the library only some 13% were active in any assay of this set; here they are far more common.
MARV entry inh: blocks Marburg virus binding to or entry into cells | Potency, µM (series often up to 37.8 µM), for inactives: top-dose activity change, negative = inhibition, most hits filed as inhibitors | Marburg virus pseudotyped entry inhibition, cell reporter | actives 1.8% (n = 300,000); calls by dose curve; tested in HEK293 cells; further: potency means the concentration at half of the fitted maximal effect; on the % scale 0 is the no-effect control and ±100 the full control effect
Lassa entry inh: Lassa virus entry inhibition; Lassa virus pseudotype entry inhibition, cell reporter; Potency, µM (titrated, usually from 37.9 µM), inactives show at the top dose activity change, negative = inhibition, most hits filed as inhibitors; actives 1.2% (n = 300,000); calls by dose curve; tested in HEK293 cells; further: potency means the concentration at half of the fitted maximal effect; on the % scale 0 is the no-effect control and ±100 the full control effect; nearly all actives have a fitted effect of over 50% in size
CHX counter: counter-screen for Shiga toxin inhibitors: cycloheximide protein synthesis inhibition. cell reporter, cycloheximide protein synthesis inhibition counterscreen. max response, %. actives 12% (n = 300,000). AID 2314; in the data active means max response mostly above about 13%, no sharp cut-off; inactive means mostly below about 14%; further: read at 38.3 µM for the half of the compounds with a filed dose; 0% is about no effect
FMDV antiviral: antivirals against foot and mouth disease virus | AID 1159524 | FMDV antiviral cell-based qHTS | actives 1.2% (n = 410,000) | Potency, µM (top dose mostly 57.9 µM), for inactives: at the highest dose activity change, negative = inhibition, hits mostly inhibitors; calls by dose curve; tested in HEK293T cells; further: read-out not given here; potency means the concentration at half of the fitted maximal effect; on the % scale 0 is the no-effect control and ±100 the full control effect; nearly all actives have a fitted effect of over 45% in size
Shiga inhibitor: inhibitors of Shiga toxin in Vero cells; Vero cells, Shiga toxin protein synthesis inhibition reporter; inhibition, % at 38.7 µM; actives 9.2% (n = 290,000); in the data active means inhibition mostly above about 28%, no sharp cut-off; inactive means mostly below about 43%; further: 0% is about no effect
HCV inhibitor: HCV inhibition | AID 651820 | Potency, µM (top dose mostly 41.8 µM), for inactives: at the highest dose activity change, negative = inhibition, actives largely listed as inhibitors | actives 3.4% (n = 340,000) | Huh7.5.1 HCVcc-Cre infection, luciferase reporter, 44 h; active means well fitted inhibition curve with a large enough effect; inconclusive means small, poorly fitted or top-dose-only effect, or another doubt; inactive means no such curve, though single readings can be large or run the other way; further: potency means the concentration at half of the fitted maximal effect; on the % scale 0 is the no-effect control and ±100 the full control effect
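Infectious HCV cell culture screen: compound-treated cells (1,000/well, pre-plated 4 h) are infected with HCVcc-Cre at roughly 0.5 moi and grown 44 h. Infection is quantified by luciferase signal after 15 min substrate incubation at room temperature.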
* = called active by the depositor; ? = inconclusive; . = no result given; + = active, no number; ! = not active in a repeat; [ ] = another dose, or the depositor's remark.

SMILES	MARV entry inh	Lassa entry inh	CHX counter	FMDV antiviral	Shiga inhibitor	HCV inhibitor
O=C(c1nc2ccc(Cl)cn2c1CNCC[C@@H]1C[C@@H]2C=C[C@H]1C2)N1CCCCCCC1	?	-17%[46.1 µM]	-2	-19%	-4	-13%
CC(=O)N1CCN(c2ccc(NC(=O)c3ccc(C(C)(C)C)cc3)cc2)CC1	?	?	32*	.	45*	?
Cc1occc1C(=O)Nc1ccccc1C(=O)O	13%	18%	20*	10%	48	16%
Cc1ccc(Nc2nc(NCc3ccco3)c3ccccc3n2)cc1	?	2.8µM*	30*	-42%	43	3.5µM*
CCN(CC)S(=O)(=O)c1cccc(-c2nnc(SCCCC(=O)c3ccccc3)o2)c1	?	?	11	?	17	16µM*
O=C(Nc1cnn(Cc2ccccc2)c1)c1nc2ncccn2n1	1%	1%	38*	45%	46*	-26%
O=C(c1cc2sccc2n1Cc1ccccc1)N1CCc2ccccc21	-6%	-1%	-4	-24%	30	?
CC(C)(C)Nc1nc(Cl)nc(Nc2ccccc2)n1	?	?	56*	12%	88*	-7%
COc1ccc(NC(=O)c2cccc3c(=O)c4c([nH]c23)CCCC4)cc1	4%[46.1 µM]	?	.	-18%	.	.
CCCCCCNC(=O)c1ccc(Br)o1	-2%	2%	33*!	20%	+!	4%[8.37 µM]
Cc1ccc2nc3n(c(=O)c2c1)CCCCC3	17%	9%	31*	41%	53*	-8%
CCOc1ccc(NC(C)=O)cc1	.	.	2	-19%	-1	14%
CCc1nnc(NC(=O)c2nc(SC)ncc2Cl)s1	4%[46.1 µM]	16%[46.1 µM]	.	-14%	.	.
CN(C)C(CNC(=S)Nc1ccccc1)c1cccnc1 (stereo unspecified)	?	1%	1	1%	-17	-2%
CC(C)CCn1c(N)c(C(=O)OCC2CCCO2)c2nc3ccccc3nc21 (stereo unspecified)	?	?	1	-16%	24	13µM*
O=C(NCCN1CCOCC1)c1cccs1	1%	4%	-2	-21%	-16	13%
CCc1cccc2c(C(=O)C(NC(C)CC)c3ccccc3)c[nH]c12 (stereo unspecified)	12µM*	16µM*	1	-16%	31	11µM*
CCC(CC)c1nn2c(N)c(/C=C3\C(C)=Nc4ccccc43)c(=O)nc2s1	-12%[14.2 µM]	-1%	0	7%	10	0%
CCN1C[C@@H]2[C@@H]3C(=O)N(C)C(=O)[C@@H]3[C@](Cc3ccccc3)(C(=O)OC)N2C1=NC1CCCCC1	.	.	.	4%	.	?
CCS(=O)(=O)c1ccc2oc(Nc3ccccc3C)nc2c1	-2%	?	54*	54%	69*	-12%
CC(C)N(C(=O)N1CCC(c2nc(-c3ccncc3)no2)CC1)C(C)C	-21%	-25%	-2	?	-8	?
CNc1nc(-c2ccc3c(c2)CCN3C(=O)c2ccc(F)cc2)cs1	.	.	45*	2%	91*	?
CCCCc1ccc(NC(=S)N2CCCC(C)C2)cc1 (stereo unspecified)	?	11%	21*	44%	41*	-20%
CN(C)C(CNc1nnnn1-c1ccccc1)c1ccco1 (stereo unspecified)	?	-8%	-1	-17%	-17	9%
COc1ccc2occ(C(=O)c3cccs3)c2c1	18%	20%	40*	32%	96*	-19%
SMILES	MARV entry inh	Lassa entry inh	CHX counter	FMDV antiviral	Shiga inhibitor	HCV inhibitor
N#C/C(=C\c1cccnc1)c1ccc(Br)cc1	.	.	47*	16%	44	?
Cc1ccc(C(=O)NC2CCN(CC(=O)Nc3cccc([N+](=O)[O-])c3)CC2)cc1	0.79µM*	-10%	-3	-8%	-4	?
Cc1cccc(C(=O)N/N=C/c2ccc(OC3CSC3)cc2)c1	-19%	-12%	24*	.	15	?
COC(=O)c1ccc(N2CCN(C)CC2)c(NC(=O)c2ccc(Br)o2)c1	.	.	-2	0%	15	?
COc1ccc2oc(=O)c(-c3nc4ccc(C)cc4[nH]3)cc2c1	.	-5%[46.1 µM]	.	24%	.	.
Cc1ccc(NC(=O)c2sccc2C)nc1	.	.	49*	43%	88*	16%
O=C(OCc1cn([C@@H]2CN(C(=O)C3CCCCC3)[C@@H](c3ccccc3)C[C@H]2O)nn1)c1ccccc1	.	.	.	3%	.	.
Cc1cccc(N=Nc2c(C)[nH]n(C(N)=S)c2=O)c1C	.	.	19	.	13	.
Cc1ccc(NC(=O)COc2ccc(CCO)cc2-n2nc3ccccc3n2)cc1C	?	?	-3	-18%	-4	13µM*
NC(=O)CC(NC(=O)Cc1cccc2ccccc12)c1ccc(NCc2ccccc2)c([N+](=O)[O-])c1 (stereo unspecified)	.	.	-2	-6%	-5	0%
Cc1cc(C)cc(NC(=O)CSc2nnc(-c3ccccc3)n2N)c1	5%	10%	14*	7%	-10	3%
Clc1ccc(-n2ncc3c(NCCN4CCOCC4)ncnc32)cc1	-16%	?	43*	?	121*	?
CC1(C(=O)N2CCN(c3ccccc3)CC2)CC1(Cl)Cl (stereo unspecified)	-6%[46.1 µM]	3%[46.1 µM]	-2	-10%	-25	6%
Cc1c(NS(=O)(=O)c2ccc(N3CCCCC3)c([N+](=O)[O-])c2)c(=O)n(-c2ccccc2)n1C	?	4%	-2	-18%	-6	1%
COc1ccc(-c2noc(CC(=O)Nc3ccc(C)c(F)c3)n2)cc1	.	4%[46.1 µM]	.	0%	.	.
COc1ccc(NC(=O)NCc2ccccn2)cc1	17%	11%	-3	34%	14	10%
CN1CCC(=NNC(=O)CN(c2ccccc2)S(=O)(=O)c2ccccc2)CC1	0%	12%	-2	-8%	-30	15%
O=C(NCCc1ccc(Cl)cc1)C1CCCN(S(=O)(=O)c2cnc[nH]2)C1 (stereo unspecified)	.	.	-4	-2%	-7	7%
COc1ccc(OC)c2sc(NC(=O)CCS(=O)(=O)c3ccccc3)nc12	.	.	.	-10%	.	?
COc1ccc2c(c1OC)C(=O)OC2N1C(=O)CC[C@H]1C(=O)Nc1ccc(F)cc1F (stereo partly specified)	.	.	1	-17%	-5	0.56µM*
O=C(CSc1ncn[nH]1)c1ccc2c(c1)OCCO2	8%	4%	18*	42%	+	-3%
COc1cccc(OC)c1OCc1cc(C2C3CCCC=C3C(C#N)=C(N)C2(C#N)C#N)c(C)cc1C (stereo unspecified)	?	20µM*	5	?	-3	-13%
c1coc(-c2nnc(-c3cccs3)o2)c1	-3%	?	49*	18%	81*	10%
CC(C(=O)Nc1ncccn1)(c1ccccc1)c1ccccc1	?	11%	1	-23%	2	4%
Cc1ccc(-n2nnnc2SCn2nnc3ccccc3c2=O)cc1	-14%	-8%	62*	-14%	95*	-21%
Cc1ccc(NS(=O)(=O)c2cccc(C(=O)N/N=C/c3ccc4c(c3)OCCO4)c2)c(C)c1	-4%	4%	14*	1%	30	?
COc1cc(OC)c(OC)cc1/C=N/Nc1ncnc2c1[nH]c1ccccc12	?	-17%	3	-23%	-12	10µM*
O=C(O)CCC(NC(=O)C(Cc1ccc2c(c1)OCO2)NC(=O)c1ccccc1)C(=O)O (stereo unspecified)	-1%	.	-3	.	-10	-19%
